# PubChem BioAssay (NCATS)
# Values without a mark were called inactive. Results filed as inconclusive are left out. Active and inactive are the calls of the source. Unless noted, calls follow the shape of the dose curve; as a rule, active = well fitted curve in the direction sought with a large enough effect; inconclusive = small, poorly fitted or top-dose-only effect, or another doubt; inactive = no such curve, though single readings can be large; an effect the other way counts as inactive or inconclusive.
# Tests used:
# [1] = Cell Viability - Hek293 (AID 427;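 active = compounds whose dose-response curve shows a full or clear partial loss of cell viability, called from curve shape rather than a numeric limit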;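 also: potency is read from the fitted curve at half-maximal effect; cells exposed to compound for 40 hours at 37 °C before reading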); settings: qHTS
# Procedure, shortened: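 Luminescent ATP read-out (CellTiter-Glo, 20 min RT) after 40 hr compound exposure at 37 °C in complete medium. Signal normalized to DMSO (basal) and 100 uM tamoxifen (100% inhibition); concentration-response fitted with the standard Hill equation to give AC50.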
# [2] = Cell Viability - N2a (AID 540); settings: N2a mouse neuroblastoma cell viability; activity change, negative = cytotoxicity: at 92.2 µM (top of the series); also: nearly all actives have a fitted effect of over 45% in size; also: potency is read from the fitted curve at half-maximal effect;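 as to activity change, negative = cytotoxicity: plate controls were DMSO alone for no effect and tamoxifen control for full effect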
# Procedure, shortened: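 Luminescent ATP signal (CellTiter-Glo, 20 min at room temperature) served as the viability read-out after N2a cells were treated with compounds for 40 hours at 37 °C. Concentration-response data were fitted to the Hill equation for AC50.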
# [3] = Cell Viability - NIH 3T3 (AID 541); settings: NIH 3T3 cell viability, qHTS; activity change, negative = cytotoxicity: at 92.2 µM (top of the series); also: nearly all actives have a fitted effect of over 25% in size; also: potency is read from the fitted curve at half-maximal effect;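 as to activity change, negative = cytotoxicity: plate controls were DMSO alone for no effect and tamoxifen positive control for full effect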
# Procedure, shortened: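 Luminescent ATP signal (CellTiter-Glo) served as the viability read-out after NIH 3T3 cells were exposed to compounds over a concentration range for 40 hr at 37 °C. Hill-equation modelling of concentration-response data gave AC50.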
# [4] = Cellular Toxicity (caspase-3) HepG2 (AID 654); settings: HepG2 caspase-3 activation, luminescence, 0% = DMSO only, 100% = tamoxifen; series mostly up to 92.2 µM;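 also: cells exposed to compound for 16 hours before reading; 0% = DMSO alone and 100% = caspase signal from 100 µM tamoxifen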
# Procedure, shortened: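 Cells plated 5 hr at 37 °C, compound added, incubated 16 hr at 37 °C. Caspase-Glo 3/7 reagent followed, 20 min at room temperature, then luminescence read. Activation scored as signal increase; AC50 from Hill fit.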
# [5] = Cellular Toxicity (caspase-3) MRC-5 (AID 659); settings: MRC-5 cells, luminescence, normalized: DMSO 0%, 10 µM staurosporine 100%; series mostly up to 91.7 µM
# Procedure, shortened: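 MRC-5 human normal lung fibroblasts, 1500 cells/well, treated 16 h at 37 °C in complete medium. Caspase 3/7 measured by Caspase-Glo luminescence after 1 h at room temperature. Normalized to DMSO and 10 uM staurosporine; AC50 from Hill fit.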
# [6] = MultiTox-Fluor Cytotoxicity Assay - LYMP1-001 - Live Cells (AID 947); settings: LYMP1-001 lymphoblastoid cells, live-cell protease fluorescence viability; series mostly up to 92.2 µM; also: potency is read from the fitted curve at half-maximal effect;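 as to activity change, negative = cytotoxicity: 0% = DMSO only and full inhibition = tetraoctylammonium bromide control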
# [7] = Cell Viability - LYMP2-013 (AID 970); settings: LYMP2-013 lymphoblastoid cells viability; series mostly up to 92.2 µM; also: nearly all actives have a fitted effect of over 55% in size; also: potency is read from the fitted curve at half-maximal effect
# Procedure, shortened: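 qHTS; 2500 lymphoblastoid cells/well; 5 hr 37 C settle; cpd 24 hr 37 C; CellTiter-Glo, 30 min RT; luminescence. AC50 = Hill fit.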
# [8] = Cell Viability - LYMP2-015 (AID 971); settings: LYMP2-015 lymphoblastoid cell viability; series mostly up to 92.2 µM; also: nearly all actives have a fitted effect of over 55% in size; also: potency is read from the fitted curve at half-maximal effect
# Procedure, shortened: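 Luminescent ATP read-out (CellTiter-Glo) served as the viability measure after lymphoblastoid cells were exposed to compounds for 24 hours at 37 C. Concentration-response data were fitted with the Hill equation to give AC50.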
# [9] = Cell Viability - LYMP2-021 (AID 974); settings: LYMP2-021 lymphoblastoid cells viability; series mostly up to 92.2 µM;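 also: compound exposure lasts 24 hours at 37 °C; nearly all actives have a fitted effect of over 55% in size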; also: potency is read from the fitted curve at half-maximal effect; as to activity change, negative = cytotoxicity: % is scaled to controls: 0 for no effect and ±100 for the full control effect
# Procedure, shortened: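 Plate 2500 lymphoblastoid cells per well and incubate 5 hr at 37 C. Add compounds over a concentration range and incubate 24 hr at 37 C. Add CellTiter-Glo, wait 30 min at room temperature, read luminescence.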
# [10] = Cell Viability - LYMP2-025 (AID 976); settings: LYMP2-025 lymphoblastoid cell viability; series mostly up to 92.2 µM; also: potency is read from the fitted curve at half-maximal effect;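 as to activity change, negative = cytotoxicity: plate controls were DMSO only for no effect and tetraoctylammonium bromide control for full effect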
# Procedure, shortened: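 Seed 2500 LYMP2-025 cells/well; 5 hr at 37 C; add compound; 24 hr at 37 C; add CellTiter-Glo; 30 min RT; read luminescence. AC50 from Hill-modelled concentration-response.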
# [11] = Cell Viability - LYMP2-007 (AID 979); settings: LYMP2-007 lymphoblastoid cell viability; series mostly up to 92.2 µM;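 also: cells exposed to compound for 24 h before reading; nearly all actives have a fitted effect of over 60% in size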; also: potency is read from the fitted curve at half-maximal effect;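 as to activity change, negative = cytotoxicity: 0% = DMSO only and the negative end = 92 µM tetraoctylammonium bromide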
# Procedure, shortened: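 Luminescent ATP signal (CellTiter-Glo) serves as the viability read-out after 24 hr compound treatment of lymphoblastoid cells in complete medium at 37 C. Concentration-response data were fitted to the Hill equation to give AC50 values.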
# [12] = Cell Viability - LYMP2-012 (AID 982); settings: LYMP2-012 lymphoblastoid cell viability qHTS; series mostly up to 92.2 µM;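 also: cellular ATP by luciferase luminescence where a drop means cytotoxicity; cells exposed to compound for one day before reading; nearly all actives have a fitted effect of over 55% in size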; also: potency is read from the fitted curve at half-maximal effect;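 as to activity change, negative = cytotoxicity: 0% = DMSO only and full loss = 92 µM tetraoctylammonium bromide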
# [13] = Cell Viability - LYMP2-020 (AID 986); settings: series mostly up to 92.2 µM; also: nearly all actives have a fitted effect of over 55% in size; also: potency is read from the fitted curve at half-maximal effect
# Procedure, shortened: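 Luminescent ATP signal (CellTiter-Glo, 30 min at room temperature) is the read-out after 24 h compound treatment of lymphoblastoid cells at 37 C. AC50 values come from Hill-equation fits across concentrations.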
# [14] = molecular target: Voltage-gated inwardly rectifying potassium channel KCNH2 (Homo sapiens) (UniProt Q12809); experiment: qHTS Assay for Small Molecule Inhibitors of the Human hERG Channel Activity (AID 588834); settings: U2OS BacMam hERG, FluxOR thallium flux fluorescence; series mostly up to 92.2 µM;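 also: lower thallium flux fluorescence means stronger hERG block; nearly all actives have a fitted effect of over 50% in size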; also: potency is read from the fitted curve at half-maximal effect
# Chain of Voltage-gated inwardly rectifying potassium channel KCNH2 (Homo sapiens) (Q12809 whole entry, looked up): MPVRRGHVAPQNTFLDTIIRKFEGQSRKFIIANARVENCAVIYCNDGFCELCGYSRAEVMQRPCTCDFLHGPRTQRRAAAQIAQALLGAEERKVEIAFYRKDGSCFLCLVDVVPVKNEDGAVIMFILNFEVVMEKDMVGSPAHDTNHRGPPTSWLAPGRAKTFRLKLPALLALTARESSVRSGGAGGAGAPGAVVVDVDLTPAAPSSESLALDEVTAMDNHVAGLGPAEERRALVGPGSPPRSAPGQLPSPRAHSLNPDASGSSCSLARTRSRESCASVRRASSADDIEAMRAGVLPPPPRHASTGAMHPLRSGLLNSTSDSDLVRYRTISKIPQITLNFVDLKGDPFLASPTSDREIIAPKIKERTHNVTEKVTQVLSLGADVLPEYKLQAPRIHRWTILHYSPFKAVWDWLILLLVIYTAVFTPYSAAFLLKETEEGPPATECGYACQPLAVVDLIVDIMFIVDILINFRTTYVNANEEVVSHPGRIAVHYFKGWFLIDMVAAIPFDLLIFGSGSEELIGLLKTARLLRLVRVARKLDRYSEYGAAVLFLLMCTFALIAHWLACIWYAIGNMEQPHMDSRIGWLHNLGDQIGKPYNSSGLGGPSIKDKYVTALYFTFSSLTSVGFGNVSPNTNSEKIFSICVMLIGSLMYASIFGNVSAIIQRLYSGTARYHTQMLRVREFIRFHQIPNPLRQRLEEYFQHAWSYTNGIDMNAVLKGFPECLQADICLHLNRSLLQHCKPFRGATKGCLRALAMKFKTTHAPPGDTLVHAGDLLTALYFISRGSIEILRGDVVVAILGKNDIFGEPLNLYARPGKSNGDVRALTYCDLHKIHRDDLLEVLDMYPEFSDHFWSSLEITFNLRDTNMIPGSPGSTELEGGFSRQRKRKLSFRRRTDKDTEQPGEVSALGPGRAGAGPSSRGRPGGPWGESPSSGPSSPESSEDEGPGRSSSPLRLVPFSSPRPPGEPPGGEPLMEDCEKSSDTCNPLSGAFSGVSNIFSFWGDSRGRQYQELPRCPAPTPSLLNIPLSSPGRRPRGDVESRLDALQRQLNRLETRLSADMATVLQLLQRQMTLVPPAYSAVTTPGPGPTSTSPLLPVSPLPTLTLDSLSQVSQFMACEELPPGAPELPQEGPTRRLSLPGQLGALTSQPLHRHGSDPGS
# Procedure, shortened: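 U2OS cells BacMam-transduced with hERG, 2000 cells/well, compound ~10 min at 37 °C before stimulation buffer. FluxOR thallium flux fluorescence read kinetically on FDSS; decrease indicates block; AC50 from Hill fits.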
# [15] = molecular target: Tumor necrosis factor (Homo sapiens) (UniProt P01375); experiment: qHTS assay to identify small molecules that stimulate Tumor Necrosis Factor-alpha (TNF-alpha) secretion (AID 651757; active = well fitted curve in the direction sought with a large enough effect in the signal ratio; the % refers to the signal ratio; also: 0% is about no effect); settings: Human cells, HTRF 665/615 ratio; series mostly up to 92.2 µM
# Chain of Tumor necrosis factor (Homo sapiens) (P01375 whole entry, looked up): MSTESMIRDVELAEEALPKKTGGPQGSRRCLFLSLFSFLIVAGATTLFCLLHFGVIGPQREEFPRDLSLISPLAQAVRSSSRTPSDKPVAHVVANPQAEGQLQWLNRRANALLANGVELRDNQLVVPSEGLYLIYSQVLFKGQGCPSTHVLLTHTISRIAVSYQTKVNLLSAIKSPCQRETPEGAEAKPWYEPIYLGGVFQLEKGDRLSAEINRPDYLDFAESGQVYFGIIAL
# Procedure, shortened: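 Read-out is HTRF, a TR-FRET sandwich of cryptate- and XL665-labeled anti-TNF-alpha antibodies detecting cytokine secreted by THP-1 cells. Cells had been incubated with test compounds at 37 C for 17 hrs beforehand.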
# [16] = qHTS assay for small molecule agonists of the antioxidant response element (ARE) signaling pathway measured by Nrf2-dependant transcriptional activity (AID 720636; active = well fitted curve in the direction sought with a large enough effect in the repeat runs; an effect the other way counts as inactive or inconclusive; also: potency is read from the fitted curve at half-maximal effect;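 as to activation: HepG2 cells with an ARE-driven luciferase reporter; % of control where 0% means no effect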); settings: ARE-luc HepG2, Nrf2 luciferase reporter, 16 h; series mostly up to 92.4 µM
# Procedure, shortened: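 Attachment 6 hr at 37 C, then compound versus DMSO vehicle for 16 hr in ARE-luc HepG2 cells (1% dialyzed FBS); luminescence recorded 30 min after ONE-Glo addition at room temperature.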
# [17] = qHTS assay for cell viability of the p53RE-bla HCT-116 cell line (AID 743292); settings: p53RE-bla HCT-116 viability, ATP luminescence, 16 h; series mostly up to 95 µM; also: nearly all actives have a fitted effect of over 55% in size; also: potency is read from the fitted curve at half-maximal effect; as to activity change, negative = cytotoxicity: % is scaled to controls: 0 for no effect and ±100 for the full control effect
# Procedure, shortened: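 Compound-exposed HCT-116 (p53RE-bla) cells, 4,000 per well, were kept 16 h at 37 C following a 5 h preincubation. Cell number was estimated from total ATP by CellTiter-Glo luminescence read after 30 min at room temperature.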
# [18] = Cellular Toxicity (caspase-3) SK-N-SH (AID 661); settings: SK-N-SH caspase-3 activation, qHTS, DMSO as zero, staurosporine as full; series mostly up to 91.7 µM
# Procedure, shortened: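 Human neuroblastoma SK-N-SH, 1500 cells/well, 5 hr pre-incubation, then compound 16 hr, 37 °C. Caspase-Glo 3/7 reagent, 1 hr RT, luminescence. Norm. to DMSO/10 uM staurosporine; Hill-fit AC50.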
# [19] = Cell Viability - HepG2 (AID 433; calls by dose curve;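 also: potency is read from the fitted curve at half-maximal effect; potency for ATP loss meaning cytotoxicity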); settings: qHTS
# Procedure, shortened: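 HepG2 cells, 1500 per well, treated 40 hr at 37 °C in complete medium; viability from intracellular ATP by CellTiter-Glo luminescence. Normalized to DMSO and 100 uM tamoxifen; AC50 from Hill fit of qHTS concentration-response.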
compound,measurement,setting,value
OC(c1ccc(Cl)cc1)(c1ccc(Cl)cc1)C(Cl)(Cl)Cl,Potency,[1],> 92 µM
same,"activity change, negative = cytotoxicity",[2],-118% (active)
same,Potency,[3],inactive
same,outcome,[4],inactive
same,outcome,[5],inactive
same,Potency,[6],inactive
same,Potency,[7],inactive
same,Potency,[8],inactive
same,Potency,[9],inactive
same,Potency,[10],inactive
same,Potency,[11],inactive
same,Potency,[12],inactive
same,Potency,[13],inactive
same,Potency,[14],39.8 µM (active)
same,Potency,[15],inactive
same,Potency,[16],inactive
same,Potency,[17],50.1 µM (active)
CC(=O)[O-].CC(=O)[O-].O.O.[Cd+2],"activity change, negative = cytotoxicity",[2],-111% (active)
same,"activity change, negative = cytotoxicity",[3],-127% (active)
same,outcome,[4],inactive
same,outcome,[5],inactive
same,outcome,[18],inactive
same,Potency,[6],inactive
same,Potency,[8],39.8 µM (active)
same,Potency,[9],50.1 µM (active)
same,Potency,[10],inactive
same,Potency,[11],39.8 µM (active)
same,Potency,[15],inactive
same,Potency,[16],0.841 µM (active)
same,Potency,[17],inactive
CC(C)CC(C)Nc1ccc(Nc2ccccc2)cc1 (stereo unspecified),Potency,[19],> 92 µM
same,"activity change, negative = cytotoxicity",[2],-118% (active)
same,"activity change, negative = cytotoxicity",[3],-113% (active)
same,outcome,[4],inactive
same,outcome,[5],inactive
same,outcome,[18],inactive
same,Potency,[7],50.1 µM (active)
same,Potency,[8],39.8 µM (active)
same,Potency,[9],50.1 µM (active)
same,Potency,[11],39.8 µM (active)
same,Potency,[12],39.8 µM (active)
same,Potency,[13],39.8 µM (active)
same,Potency,[14],20 µM (active)
same,Potency,[17],inactive
Clc1ccc(C(c2ccc(Cl)cc2)C(Cl)Cl)cc1,Potency,[1],45.4 µM (active)
same,"activity change, negative = cytotoxicity",[2],-102% (active)
same,Potency,[3],inactive
same,outcome,[4],inactive
same,outcome,[5],inactive
same,outcome,[18],inactive
same,Potency,[7],inactive
same,Potency,[8],inactive
same,Potency,[9],inactive
same,Potency,[10],inactive
same,Potency,[11],inactive
same,Potency,[12],inactive
same,Potency,[13],inactive
same,Potency,[14],22.4 µM (active)
same,Potency,[15],inactive
same,Potency,[16],inactive
N#CC(Cl)Cl,Potency,[1],> 92 µM
same,"activity change, negative = cytotoxicity",[2],13.8%
same,Potency,[3],inactive
same,outcome,[4],inactive
same,Potency,[6],inactive
same,Potency,[7],20 µM (active)
same,Potency,[8],12.6 µM (active)
same,Potency,[9],25.1 µM (active)
same,Potency,[10],39.8 µM (active)
same,Potency,[11],20 µM (active)
same,Potency,[13],10 µM (active)
same,Potency,[14],inactive
same,Potency,[15],inactive
same,Potency,[17],44.7 µM (active)
N#CSCSC#N,Potency,[1],34.5 µM (active)
same,Potency,[19],50.3 µM (active)
same,Potency,[2],25.1 µM (active)
same,Potency,[3],10 µM (active)
same,outcome,[4],inactive
same,Potency,[6],39.8 µM (active)
same,Potency,[7],6.31 µM (active)
same,Potency,[8],5.01 µM (active)
same,Potency,[9],5.01 µM (active)
same,Potency,[10],10 µM (active)
same,Potency,[11],6.31 µM (active)
same,Potency,[12],5.01 µM (active)
same,Potency,[13],5.01 µM (active)
same,Potency,[14],31.6 µM (active)
same,Potency,[15],inactive
same,Potency,[16],inactive
same,Potency,[17],50.1 µM (active)
